Source: PubChem (several laboratories)
M18AAP inhibitor – blocks P. falciparum M18 aspartyl aminopeptidase | inhibition, % at 7.35 µM | recombinant PfM18AAP, H-Glu-NHMec fluorogenic cleavage | AID 1822 | 290,000 tested, 1.2% active;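 active = inhibition above the campaign mean inhibition over all tested compounds plus 3 SD, cut at about 28% in these data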
PHOSPHO1 block – PHOSPHO1 (human) inhibition. Q8TCT1. recombinant PHOSPHO1, absorbance phosphatase assay. inhibition, % at 13.3 µM. 290,000 tested, 1.1% active; in the data active = inhibition above about 60%
PfG6PD inh – PfG6PD (Plasmodium falciparum) enzyme inhibition | PfGluPho enzyme, NADPH resazurin-diaphorase fluorescence | inhibition, % at 20 µM | 350,000 tested, 0.78% active;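 active = inhibition reaching at least a set limit at 20 µM in the primary screen, cut at about 59% in these data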
ALR inh – human ALR oxidase inhibition via reduced H2O2. purified ALR, DTT oxidation, H2O2 HRP-luminol luminescence. 290,000 tested, 3.8% active. inhibition, % (test concentration not listed). AID 485317. P55789;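 active = mean replicate inhibition above about 79%, with every replicate also reaching it, limit read from the data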
Target sequence (P55789 whole entry, looked up): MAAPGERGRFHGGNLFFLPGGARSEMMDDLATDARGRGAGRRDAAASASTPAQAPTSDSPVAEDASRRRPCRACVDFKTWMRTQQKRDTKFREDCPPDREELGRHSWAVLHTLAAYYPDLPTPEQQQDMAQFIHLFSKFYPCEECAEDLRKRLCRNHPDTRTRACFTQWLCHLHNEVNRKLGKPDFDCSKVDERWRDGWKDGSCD
Cardio protect – myocardial damage modulation in H9c2 cells | 360,000 tested, 0.63% active | AID 588492 | H9c2 cardiomyocytes, H2O2 injury protection, ATPLite, 2 h | protection from H2O2 cell death, % at 20 µM;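 active = compounds giving at least 50% protection of heart cells from peroxide-induced death in the single-dose screen, raw or plate-pattern-corrected value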
Hits are given with their value; - = inactive; ? = inconclusive; . = not tested or not shown. In the library only some 5.6% were active in any assay of this set; here they are far more common.

SMILES | M18AAP inhibitor | PHOSPHO1 block | PfG6PD inh | ALR inh | Cardio protect
Cc1[nH]c(=O)c(S(=O)(=O)c2ccccc2)c(C)c1Cl | - | - | - | - | -
Cc1oc(-c2ccccc2)nc1CS(=O)CC(=O)NC1CCCCCC1 (stereo not given) | - | - | - | 100 | -
CCn1cc(SCC(=O)NCC2CCCO2)c2ccccc21 (stereo not given) | . | - | - | 98.2 | -
Cc1ccc(S(=O)(=O)c2c(O)c3ccc(C(=O)O)cc3[nH]c2=O)cc1 | - | - | - | - | -
CCN(C(=O)c1ccc(S(=O)(=O)N2CCOCC2)cc1)C1CCS(=O)(=O)C1 (stereo not given) | . | . | - | . | -
CC(C)CNC(=S)NNC(=O)c1csc2c1CCC(C)C2 (stereo not given) | - | 84 | - | - | -
O=C(/C=C/c1ccccc1Cl)c1cccnc1 | 28.4 | - | - | - | -
CC(C)(C)C#CC(CCc1ccccc1)OS(N)(=O)=O (stereo not given) | - | - | . | - | .
Cc1cccc(-c2nc(CS(=O)CC(=O)NCCCSC3CCCCC3)c(C)o2)c1 (stereo not given) | - | - | - | - | -
Cc1ccc2nc(N(CCN(C)C)C(=O)c3cc(Cl)sc3Cl)sc2c1 | - | - | - | 96.5 | -
COc1ccc(CNC(=O)c2cc(S(=O)(=O)N3CCCCC3)ccc2Cl)cc1OC | . | . | - | . | -
CN1CCCc2cc(C=O)ccc21 | - | - | - | - | -
COc1cccc(OC)c1C(=O)N1CCN=C1SCc1cccnc1 | - | - | - | 99 | -
Cc1cccc(NC(=S)NNC(=O)c2csc3c2CCC(C)C3)c1 (stereo not given) | - | - | - | . | -
COc1nccnc1NS(=O)(=O)c1ccc(NC(=S)NC(=O)c2ccccc2)cc1 | - | - | - | 87 | -
O=C(OCCCOC(=O)c1ccc(Br)o1)c1ccc(Br)o1 | . | . | - | - | -
CC(C)c1ccc(NC2CCCN(C(=O)CCCn3cncn3)C2)cc1 (stereo not given) | - | - | - | 96 | -
C/C(=N\NC(=O)COc1ccc(C#N)cc1)c1ccc(N2CCOCC2)cc1 | - | - | - | 99 | -
Cc1ccc(C)c(NS(=O)(=O)c2ccc(-c3ccc(=O)[nH]n3)o2)c1 | - | 65 | - | - | -
COc1ccc(Nc2nc(NCc3ccco3)nc(N/N=C/c3ccc(O)cc3)n2)cc1 | - | - | - | - | 51.3
c1ccc(Nc2cccc3c(Nc4ccccc4)cccc23)cc1 | - | - | - | . | -
Cc1ccc(-n2cccc2/C=C2/C(=N)N3C(=NC2=O)SN=C3S(C)(=O)=O)cc1 | - | - | - | 98 | -
COC(=O)c1c(NC(=O)C2CC=CCC2C(=O)O)sc(C(N)=O)c1C (stereo not given) | - | - | - | 99 | -
O=C(NCCNS(=O)(=O)c1ccccc1)c1cc(OCC(F)(F)F)ccc1OCC(F)(F)F | - | 62.3 | - | - | -
O=S(=O)(c1cccc(-c2n[nH]c(=S)n2Cc2ccccc2)c1)N1CCOCC1 | - | - | - | - | -
SMILES | M18AAP inhibitor | PHOSPHO1 block | PfG6PD inh | ALR inh | Cardio protect
COC(=O)c1c(C(=O)OC)c(-c2ccc(F)cc2)n2c1CSC2 | - | - | - | 99 | -
CC(=O)OC[C@@H]1CN(Cc2ccccc2)C[C@H](n2cnc3c(N(C)C(C)C)ncnc32)O1 | . | . | . | . | -
O=C(N/N=C/c1cc(Br)cc(Br)c1O)c1cccc(N2CCCC2=O)c1 | - | - | - | - | 52.2
Brc1ccc(Nc2nc(-c3cccnc3)cs2)cc1 | - | - | - | - | -
COc1cc(NC(=O)CSc2nc(=O)n(CCN3CCOCC3)c3c2CCC3)cc(OC)c1 | . | . | - | 97 | -
C=CCNc1sc(C(=O)C(C)(C)C)c(N)c1C#N | - | - | - | - | -
CCCCNC(=O)C(NC(=O)c1cccc(C(F)(F)F)c1)C(=O)c1ccccc1 (stereo not given) | . | . | . | . | -
CC(C)Cn1c(-c2ccc(Br)cc2)c[nH]c1=S | - | - | - | 96.9 | -
COc1ccc(CCN2CC(C(=O)NCCc3cccnc3)CCC2=O)cc1 (stereo not given) | - | - | - | - | -
Cc1ccc(C=NNc2ccc([N+](=O)[O-])cn2)cc1 | . | . | - | . | -
CCN(CCNC(=O)Cn1cc2c(n1)CCCC2)c1ccccc1 | - | - | - | 99 | -
Cc1cc(O)c(/C=N/Nc2ccccc2Cl)c(=O)o1 | - | - | - | ? | -
COc1ccc(Cc2c(O)nc(SCC(=O)c3ccc(OC)cc3)[nH]c2=O)cc1 | - | - | - | 98 | -
CCn1cnc2c([N+](=O)[O-])c(NS(=O)(=O)c3ccc(C)cc3)ccc21 | . | . | - | . | -
